Reference: PubChem BioAssay (NCI)
Compounds without any hit were thinned out: in the full panel of roughly 83,000, 20% have a hit.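 Single-dose data. Exposure time 48 hours. Values below 10 considered active.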 Values without a mark were called inactive. Active and inactive are the calls of the source.

The molecules below were run on HL-60(TB) leukemia (assay: NCI-60 one-dose screen, 48 h (100 = growth as untreated, 0 = no growth, -100 = all killed)). Conditions: 10 µM unless noted.

| Structure (SMILES) | growth |
| --- | --- |
| C=C(C)COC(=O)c1ccccc1C(=O)OCC1(C)CO1 (configuration not stated) | 133% |
| CCN(CC)CCCNC(=O)c1ccc(N)cc1O | 82.4% |
| Cc1ccc(CCCC(=O)O)c(C)c1 | 98.3% |
| COC(=O)c1cc2c(n1Cc1ccccc1)-c1oncc1CCC2 | 28.9% |
| COc1ccc(OCC(=O)OC(C)C)cc1 | 90% |
| N#Cc1c(Nc2ccc(N3CCOCC3)cc2)nc(SCC(=O)c2ccc(Br)cc2)nc1-c1ccccc1 | 86.2% |
| O=C1NC(=O)C(c2coc3cc(Br)ccc23)=C1c1c[nH]c2ccccc12 | 13.1% |
| C=C(C)[C@@H]1CC[C@]2(CO)CC[C@]3(C)[C@H](CC[C@@H]4[C@@]5(C)CCCNC(C)(C)[C@@H]5CC[C@]43C)[C@@H]12 | -51.9% (active) |
| Nc1n[nH]c2cc(F)c([C@@H]3Nc4c(F)cc5[nH]ncc5c4[C@H]4C5CCC(C5)[C@@H]34)cc12 (some centres not stated) | -30.1% (active) |
| Nc1nc(SCc2ccccc2)c2ncn(C3CCCC3)c2n1 | 75.2% |
| CCN(CC)C(=S)SSC(=S)N(CC)CC | 73.7% |
| O=C(OC12CC3CC(CC(C3)C1)C2)c1ccc(NCc2cc(O)ccc2O)cc1 | -52.6% (active) |
| N#C/C(C(=O)c1ccccc1)=C1/C(=O)Nc2ccc(F)cc21 | 130% |
| Cc1cccc(N=NC(=S)NNc2cccc(C)c2)c1 | 101% |
| O=C(NO)c1ccc(Cn2c(=O)n(CCc3ccc(O)cc3)c(=O)c3ccccc32)cc1 | 89.3% |
| COC(=O)c1[nH]cnc1/N=N/N(C)CCO | 86.5% |
| Fc1ccccc1CSc1ncnc2nc[nH]c12 | 90.4% |
| CCCCCCCC/C=C/CCCCCCCC1=NC(C)(C)CN1CCO | -61.5% (active) |
| O=S(=O)(Nc1cc(Cl)ccc1Cl)c1ccc(-c2cnc(C3CC3)o2)cc1 | 0.302% (active) |
| C=CCC(O)C=C (configuration not stated) | 101% |
| N=c1c2c(-c3ccccc3)c(-c3ccccc3)n(Cc3ccccc3)c2ncn1CCCO | 39% |
| O=C(NCCCCO)c1cncnc1Nc1ccc2c(ccn2Cc2cccc(F)c2)c1 | 100% |
| COC(=O)c1cc2c3c(cc(O)c2[nH]1)N(C(=O)C1Cc2cc(OC)c(OC)c(OC)c2N1)CC3CCl (configuration not stated) | -5.77% (active) |
| c1ccc(N2c3nc4ccccc4cc3Sc3cc4ccccc4nc32)nc1 | 97.2% |
| Fc1cc(C(F)(F)F)ccc1-c1cncnc1NC1CCCCCC1 | 86.4% |
| O=c1ccc2cc3ccccc3cc2[nH]1 | 67.7% |
| NC(=O)c1cccc(-c2ccccc2N2CCCCC2)c1 | 95.3% |
